# According to PubChem BioAssay AID1259418 (Broad Institute, 2018):
# In all, about 3,400 compounds went through this assay and about 840 (25%) were called active. About 11% were inconclusive and are not listed. Only a sample is shown. Entries with a potency or affinity are not part of this list. Unmarked numbers belong to inactive results.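 How the source made its calls: active means fitted half-maximal concentration of signal decrease at or below twice the sample's top tested concentration; inconclusive means flat curve between -70 and -30 percent, or poor fit; inactive means flat within 30 percent, signal rise, or potency above limit.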
# Assay: inhibitors of Toxoplasma growth in IFN-γ-primed HeLa – cell-based, ME49Luc, luciferase, 72 h, dose response (AID 1259418)
# Conditions: T. gondii ME49Luc in IFN-y HeLa, hits give low values, -100% = high-dose IFN-γ control wells; at 19.5 µM unless noted
row,SMILES,max activity
1,O=C(Cc1ccccc1Cl)Nc1ccc(-c2nc(-c3ccccc3)co2)cc1,20.3% [at 2.6 µM]
2,COc1ccccc1-c1nc(C)c(-c2ccc(SCc3ccc(F)cc3)nn2)s1,7.01% [at 0.35 µM]
3,Cc1cnc(N2CCC3(CCN(CC4CC4)C3=O)CC2)nc1,44%
4,Cc1cnc(N2CCC3(CCC(CC(=O)N4CC=CC4)CC3)CC2)nc1,19.8% [at 10 µM]
5,CCOc1ccc(CCNc2nc(-c3ccc(Cl)cc3)nc3ccccc23)cc1OCC,-12.8% [at 0.35 µM]
6,NCCCCCCNS(=O)(=O)c1ccc2c(Cl)cccc2c1,23.8%
7,O=C(Nc1ccc(F)cc1)Nc1ccc(-c2nc(-c3ccccc3)co2)cc1,-15.1% [at 1.35 µM]
8,COc1ccc(CNC(=O)Nc2ccc(-c3nc(-c4cc(C)ccc4C)co3)cc2)cc1,11.5%
9,COc1ccc(Cl)cc1S(=O)(=O)Nc1ccc(-c2nc(-c3ccc(C)cc3C)co2)cc1,11.6% [at 0.16 µM]
10,CCCCNC(=O)CCC1N=C2c3ccccc3N=C(SCC(=O)OCC)N2C1=O (stereo unspecified),-17.8% [at 2.6 µM]
11,CCCCNC(=O)CCC1N=C2c3ccccc3N=C(SCc3cc(=O)n4ccccc4n3)N2C1=O (stereo unspecified),21.9% [at 0.68 µM]
12,CCCCNC(=O)CC1N=C2c3ccccc3N=C(SCc3ccccc3Cl)N2C1=O (stereo unspecified),-10.2%
13,CCCCNC(=O)CCC1N=C2c3ccccc3N=C(SCC#N)N2C1=O (stereo unspecified),51.3%
14,COc1ccccc1CNC(=O)CCC1N=C2c3ccccc3N=C(SCc3ccc(Cl)cc3)N2C1=O (stereo unspecified),16% [at 2.6 µM]
15,CCCCNC(=O)CCC1N=C2c3ccccc3N=C(SCc3ccccc3F)N2C1=O (stereo unspecified),-6.88% [at 2.6 µM]
16,CCc1ccc(-c2noc(-c3nnn(Cc4nc(-c5ccc(C)cc5)oc4C)c3C)n2)cc1,8.04% [at 0.68 µM]
17,COc1ccc(OC)c(S(=O)(=O)Nc2ccc(-c3nc(-c4ccc(C)c(C)c4)co3)cc2)c1,20.8% [at 1.35 µM]
18,Cc1ccc(-c2nc(Cn3nnc(-c4nc(-c5ccc(C)c(C)c5)no4)c3C)c(C)o2)cc1,-11% [at 2.6 µM]
19,Cc1ccc(NC(=O)N2CCN(Cc3nc(-c4ccccc4C)oc3C)CC2)cc1Cl,14% [at 1.35 µM]
20,O=C(NCCc1csc(-c2ccccc2)n1)[C@H]1CCCN1C(=O)c1ccc(F)c(F)c1,13.1% [at 0.16 µM]
21,CCc1ccc(NC(=O)N2CCc3nc(-c4ccc(OC)c(OC)c4)sc3C2)cc1,7.81% [at 0.16 µM]
22,O=C1CCc2cc(NC(=O)c3cccnc3)ccc2N1,9.01% [at 1.35 µM]
23,Cc1ccc(-c2coc(-c3ccc(NC(=O)c4c(F)cccc4F)cc3)n2)cc1,20.4% [at 5 µM]

row,SMILES,max activity
1,Cc1ccc(-c2nc3c(s2)CN(S(=O)(=O)c2ccc(F)cc2)CC3)cc1,8.68% [at 10 µM]
2,CCc1nc(OCC(=O)Nc2ccc(C(C)C)cc2)c2ccccc2n1,25.6% [at 10 µM]
3,COc1ccc(-c2nc(Nc3ccccc3Cl)c3ccccc3n2)cc1,-9.71% [at 0.35 µM]
4,COc1cccc(CNC(=O)Nc2ccc(-c3nc(-c4ccccc4)co3)cc2)c1,78.4%
5,Cc1cccc(-c2nc(Cn3nnc(-c4nc(-c5ccccc5Br)no4)c3C)c(C)o2)c1,9.01% [at 2.6 µM]
6,CCCCNC(=O)CCC1N=C2c3ccccc3N=C(SCc3ccc(C)cc3)N2C1=O (stereo unspecified),25.3% [at 2.6 µM]
7,CN(C)c1cccc(C(=O)N2CCC3(CC2)Nc2ccc(Cl)cc2-n2cccc23)c1,-25.9% [at 10 µM]
8,Cc1nc(OCC(=O)Nc2cc(Cl)ccc2Cl)c2ccccc2n1,20.7% [at 0.68 µM]
9,COc1ccc(S(=O)(=O)Nc2ccc(-c3nc(-c4ccc(C)cc4C)co3)cc2)cc1,26.2% [at 5 µM]
10,CCCc1ccc(S(=O)(=O)Nc2ccc(-c3nc(-c4ccc(C)cc4C)co3)cc2)cc1,-16.7% [at 0.16 µM]
11,Cc1ccc(S(=O)(=O)Nc2ccc(-c3nc(-c4ccc(C)cc4C)co3)cc2)cc1,12.9% [at 0.16 µM]
12,Cc1ccc(-c2coc(-c3ccc(NS(=O)(=O)c4ccc(C(C)(C)C)cc4)cc3)n2)c(C)c1,-14.9%
13,Cc1ccc(-c2coc(-c3ccc(NS(=O)(=O)c4ccc(N5CCCC5=O)cc4)cc3)n2)c(C)c1,-11% [at 0.68 µM]
14,Cc1ccc(-c2coc(-c3ccc(NS(=O)(=O)c4ccc(C(C)C)cc4)cc3)n2)c(C)c1,-13.7%
15,Cc1ccc(-c2coc(-c3ccc(NS(=O)(=O)c4cccc(Cl)c4)cc3)n2)c(C)c1,-22.9%
16,Cc1ccc(-c2coc(-c3ccc(NS(=O)(=O)c4cccc(Cl)c4C)cc3)n2)c(C)c1,16.4% [at 2.6 µM]
17,Cc1nc(OCC(=O)Nc2ccccc2Br)c2ccccc2n1,28.1% [at 0.16 µM]
18,Cc1ccc(C)c(-c2nc(CN3CCc4c(sc5c4CCCC5)C3c3ccccc3)c(C)o2)c1 (stereo unspecified),15.8%
19,COc1ccccc1-c1nc(Cn2nnc(-c3nc(-c4ccc5c(c4)OCO5)no3)c2C)c(C)o1,8.21% [at 0.35 µM]
20,O=C(Nc1ccc(-c2nc(-c3ccccc3)co2)cc1)Nc1cccc(Cl)c1,19.9% [at 0.16 µM]
21,O=C(c1cccnc1)N1CCC2(CC1)Nc1ccc(Cl)cc1-n1cccc12,-27.3% [at 0.16 µM]
22,CCOc1ccc(N2CC(NC(=O)C(=O)c3c[nH]c4ccccc34)CC2=O)cc1 (stereo unspecified),10.2% [at 10 µM]
23,O=C(NC1CC(=O)N(c2ccc(Cl)cc2)C1)C(=O)c1c[nH]c2ccccc12 (stereo unspecified),22.9% [at 2.6 µM]
